# KDM4E inh: JMJD2E (human) inhibition | actives 1.6% (n = 230,000) | JMJD2E catalytic domain, FDH-coupled NADH fluorescence (FDH is formaldehyde dehydrogenase) | B2RXH2 | Potency, µM (doses to about 57.1 µM), without a hit: at the top dose activity change, negative = inhibition, most hits filed as inhibitors; active means well fitted inhibition curve with a large enough effect, not every such curve was filed as active; inconclusive means small, poorly fitted or top-dose-only effect, or another doubt; inactive means no such curve, though single readings can be large or run the other way;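 further: 0% = wells with enzyme and -100% = buffer wells without enzyme; nearly all actives have a fitted effect of over 50% in size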
# HTT cytoprotect: cytoprotection in Huntington HTT-Q103 PC12 cell model; PC12 HTT-Q103 induced, cytoprotection, ATP luminescence, 40 h; Potency, µM (doses to about 56.4 µM), for the others: cytoprotection (ATP increase), usual class: activators; AID 1471; actives 0.14% (n = 230,000); further: % of control where 0% means no effect; nearly all actives have a fitted effect of over 45% in size
#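 Rat PC12, Q103 Htt exon1-GFP fusion, ecdysone promoter; tebufenozide inducer 100 nM final; compound titration; qHTS, 1500 cells/well; ATPlite luminescent read.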
# HTT aggregate: reduces HttQ103-GFP aggregates in PC12 cells; PC12 HttQ103-GFP aggregates, Acumen cytometry, 40 h; Potency, µM (series often up to 46.1 µM), inactives show top-dose activity change, negative = inhibition, usual class: inhibitors; actives 1.1% (n = 220,000); further: on the % scale 0 is the no-effect control and ±100 the full control effect; nearly all actives have a fitted effect of over 60% in size
#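 Ecdysone-promoter PC12 model expressing HTT exon 1 Q103 fused to GFP, induced by tebufenozide at 100 nM final. Compounds titrated; aggregates sized 1–25 µm scored on a 488 nm laser cytometer.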
# L3MBTL1 block: blocks human L3MBTL1 | actives 0.66% (n = 230,000) | AlphaScreen L3MBTL1–H3K9me1 peptide binding | Q9Y468 | Potency, µM (series often up to 57.1 µM), without a hit: at the highest dose activity, negative = inhibition, actives largely listed as inhibitors; further: on the % scale 0 is the no-effect control and ±100 the full control effect; nearly all actives have a fitted effect of over 60% in size
# Target sequence (Q9Y468 whole entry, looked up): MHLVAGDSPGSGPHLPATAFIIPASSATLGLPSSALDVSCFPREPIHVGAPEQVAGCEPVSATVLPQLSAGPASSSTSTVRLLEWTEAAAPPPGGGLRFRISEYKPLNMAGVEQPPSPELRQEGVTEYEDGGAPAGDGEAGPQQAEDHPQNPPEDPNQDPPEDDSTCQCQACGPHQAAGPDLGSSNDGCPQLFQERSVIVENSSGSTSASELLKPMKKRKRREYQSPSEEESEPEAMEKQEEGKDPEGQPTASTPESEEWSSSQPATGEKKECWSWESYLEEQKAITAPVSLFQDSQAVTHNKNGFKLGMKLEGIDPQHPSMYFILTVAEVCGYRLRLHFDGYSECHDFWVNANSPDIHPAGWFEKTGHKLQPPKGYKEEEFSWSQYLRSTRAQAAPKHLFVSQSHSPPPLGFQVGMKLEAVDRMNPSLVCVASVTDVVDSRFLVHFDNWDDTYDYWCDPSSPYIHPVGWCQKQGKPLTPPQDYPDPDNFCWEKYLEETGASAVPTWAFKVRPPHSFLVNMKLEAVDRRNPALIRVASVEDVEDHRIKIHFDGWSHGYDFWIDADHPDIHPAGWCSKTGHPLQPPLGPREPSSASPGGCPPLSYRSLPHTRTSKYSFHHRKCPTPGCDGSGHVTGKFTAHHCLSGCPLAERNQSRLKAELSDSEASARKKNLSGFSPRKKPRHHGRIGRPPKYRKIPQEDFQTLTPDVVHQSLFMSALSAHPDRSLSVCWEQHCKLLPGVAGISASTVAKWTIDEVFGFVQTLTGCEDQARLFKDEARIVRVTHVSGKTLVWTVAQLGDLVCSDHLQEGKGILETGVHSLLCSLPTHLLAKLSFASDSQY
#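 L3MBTL1 50 nM + b-AHA-H3(1-15)K9me1 75 nM, 30 min RT; compound added, 30 min RT; streptavidin donor/Ni-chelate acceptor beads 10 ug/mL each final, 30 min RT dark; AlphaScreen read.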
# * = called active by the depositor; ? = inconclusive; · = not tested or not shown; ! = repeats disagree; [ ] = remark or other dose. Hits are enriched below; roughly 1.8% of the tested compounds scored in any of these assays. Unless noted, the call rests on the fitted dose curve; in most records, active means well fitted curve in the direction sought with a large enough effect; inconclusive means small, poorly fitted or top-dose-only effect, or another doubt; inactive means no such curve, though single readings can be large; an effect the other way counts as inactive or inconclusive. Potency means the concentration at half of the fitted maximal effect.
SMILES,KDM4E inh,HTT cytoprotect,HTT aggregate,L3MBTL1 block
Oc1ccc(CNc2ccccc2F)c2cccnc12,7.9µM*,-51%,?,8.9µM*
Cn1c(/C=C/c2ccc(Cl)cc2)nc2ccccc2c1=O,·,·,·,25%
CCSc1ncc(/C=N/Nc2ccc(Cl)cc2)n1C,18µM*,-51%,?,-14%
Cc1cccn2c(=O)c3cc(C(=O)NCc4ccco4)c(=N)n(CCOCCO)c3nc12,-17%,-86%,2.8µM*,40%
CCc1ccc(NC(=O)CSc2nc3ccccc3c(=O)n2CCCN2CCC(C)CC2)cc1,-9%,-78%,22µM*,·
O=c1c(O)c(-c2ccccc2)oc2cc(O)cc(O)c12,-21%,15%[1.9 µM],·,-5%
Nc1nc2[nH]c(=O)[nH]c2c(=O)[nH]1,4%,·,·,·
COC(=O)c1ccc(-n2c(C)cc(-c3csc(NC(=O)c4ccc(S(=O)(=O)N(C)C)cc4)n3)c2C)cc1,?,12%[10 µM],19%,6%
Fc1ccc(Nc2ncnc3sc4c(c23)CCC4)cc1F,4%,-18%[10 µM],10µM*,4%
Cc1ccc(C(=O)OCC(=O)NCc2cccs2)c(C)c1,1%,-27%,6%,4%
CCCCc1nc2c(c3c1C[C@H](C)OC3)CN(C(=O)C1CCCCC1)CC2,5%[11.4 µM],8%[10 µM],·,·
Cc1noc(C)c1-c1cc(N(C)Cc2ccco2)ncn1,·,-5%,·,·
Cn1c(=N)n(CC(=O)O)c2ccccc21,-2%,0%,5.6µM*,7%
c1ccc2c(c1)CCN(c1ncnc3c1[nH]c1ccccc13)C2,?,-72%,11µM*,-3%
O=C(CCl)Nc1nc(-c2ccco2)c(-c2ccco2)s1,?,-13%[10 µM],7%,-8%
COc1ccc(CCN2C(=O)C3C4C=CC(C3C2=O)C2C(=O)N(CCc3ccc(OC)c(OC)c3)C(=O)C42)cc1OC (stereo not drawn),-2%,-57%[10 µM],10µM*,·
CN(Cc1ccc(Cl)cc1)C(=O)CCl,-4%,-41%,?,·
COCc1ccc([C@@H]2C[C@H]3CN(Cc4cccnc4)C(=O)[C@]34CCCN24)o1,-4%,-18%[10 µM],-28%[9.22 µM],2%
Cc1cc(C(=O)OCC(=O)NC2CCCC2)c2ccccc2n1,·,·,·,2%
CCC/C=N/NC(=O)c1cc(Br)ccc1O,6%,23%[10 µM],16µM*,-2%
O=C(NN=C1c2ccccc2-c2ccccc21)c1ccccc1Br,-3%,3%,12%,-13%
O=C1c2ccccc2-n2c1nc1ccccc1c2=O,5%,-168%,11µM*,16%
CCOC(=O)C1=C(C)NC2=C(C(=O)CC(C)(C)C2)C1c1ccc(N(C)C)cc1 (stereo not drawn),?,-19%[10 µM],20%,5%[11.4 µM]
O=C1NC(=S)S/C1=C\C=C\c1ccc([N+](=O)[O-])o1,20µM*,33%[10 µM],?,·
CN(C)c1ccc(N=Nc2ccccc2C(=O)OCC(=O)N(C)C2CCCCC2)cc1,3%,-15%[10 µM],?,28µM*
SMILES,KDM4E inh,HTT cytoprotect,HTT aggregate,L3MBTL1 block
Cc1cc(C)c(/C=C2/C(=O)Nc3ccccc32)[nH]1,·,28%[1.9 µM],·,·
Cc1cc(C(=O)COC(=O)c2ccc(F)cc2)c(C)n1C,·,·,·,-5%
CCC/C=C/C(C)O (stereo not drawn),11%,?,·,·
COc1ccccc1NC(=S)N(Cc1ccc(C)cc1)Cc1ccccn1,8%,-35%,25µM*,·
Cn1c(O)c(C2=c3ccccc3=NC2=O)[nH]c1=S,5%,·,9%,-13%
Cn1c(=O)c(-c2cccs2)nc2cncnc21,·,7%,·,·
COC[C@H]1O[C@@H](c2c(OC)cc(OC)cc2OC)[C@H](OC)[C@@H](OC)[C@@H]1OC,2%,·,·,·
COc1ccc2[nH]c3c(NCCC4=CCCCC4)ncnc3c2c1,?,-156%,13µM*,·
O=c1c2ccccc2sc2nc(C3CCCCC3)n(Cc3ccco3)c(=O)c12,-3%,-9%[0.074 µM],0%,·
CC(C)n1c(-c2ccccc2F)n[nH]c1=S,0%,-15%,8%,13%
N#CC(c1ccccc1)c1ccc2c(C(F)(F)F)cc(C(F)(F)F)nc2n1 (stereo not drawn),-1%,-70%,22µM*,·
COC(=O)/C=C/c1ccc2c(c1)OCO2,?,-4%[10 µM],4%,28%
O=C1CC(SCc2nc3ccccc3[nH]2)C(=O)N1c1cccc(F)c1 (stereo not drawn),?,?,4µM*,-5%[11.4 µM]
COc1ccccc1-c1nccc(NCc2cccnc2)n1,·,6%,·,·
Cc1cc(C)c(S(=O)(=O)/N=C2/C=C(Sc3ncn[nH]3)C(=O)c3ccccc32)cc1C,-4%,-98%[10 µM],3.5µM*,?
CCOC(=O)C1=C(c2ccccc2)N=c2s/c(=C\c3ccco3)c(=O)n2C1c1cccs1 (stereo not drawn),13µM*,-29%,14%,22%
O=C(/C=C/c1ccc(Br)o1)OCc1nc2ccsc2c(=O)[nH]1,·,·,·,3.2µM*
Cc1ccc(NC2=C(N3CCCCC3)C(=O)c3ccccc3C2=O)cc1,1%,-20%,-32%,-10%
CCC(C)NCCC(=O)Nc1ccc(Cl)c(S(=O)(=O)Nc2ccc(Cl)cc2)c1 (stereo not drawn),10%,5%[10 µM],7%,-4%
O=C1[C@H]2[C@H]3[C@H](O)[C@H](O)C/C(=N/OC[C@@H](O)COCc4ccco4)[C@@H]3CC[C@@H]2C(=O)N1Cc1ccccc1,·,-15%[10 µM],·,·
O=c1[nH][nH]c(=S)n1C1CCCCC1,2.8µM*,-23%[10 µM],-13%[9.22 µM],4%
Cc1nc2ccc(NS(=O)(=O)c3c(C)c(C)cc(C)c3C)cc2s1,-10%,-67%,13µM*,·
CCOC(=O)c1c(NS(=O)(=O)c2cccc(OC)c2)sc2c1CCC2,?,14µM*,-6%,?
COCOc1ccc(Br)cc1C(=O)/C=C\c1ccc2c(c1)OCO2,·,-65%[10 µM],·,·
CCOC(=O)N1CCN(C(=O)c2cc(COc3ccc4ncccc4c3)on2)CC1,-24%,15%[10 µM],-8%[9.22 µM],11%
SMILES,KDM4E inh,HTT cytoprotect,HTT aggregate,L3MBTL1 block
Cc1ccccc1NC(=S)Nc1cccc2cnccc12,-15%,-23%,12%,-19%
CCNc1ncc2nc(-c3ccc(F)cc3)c(=O)n(C[C@H]3CCCO3)c2n1,·,-23%,·,·
O=C(Cc1ccc(Cl)cc1)Nc1ccc(N2CCN(C(=O)c3ccco3)CC2)c(Cl)c1,4%,-4%[0.074 µM],10µM*,-16%
Cc1nc2c(-c3ccccc3)c(C)[nH]n2c(=O)c1Cc1ccccc1,?,-124%,?,3%
O=c1cc(CN2CCN(c3ccccc3F)CC2)c2cc3c(cc2o1)CCCC3,0%,1.1µM*,0.63µM*,·
Cc1nn(-c2ccccc2)c(Cl)c1CN(C(=O)CCl)c1cccc2ccccc12,3%,26%[1.9 µM],13µM*,4%
COc1cccc(/C=N/Nc2nc(Nc3ccccc3)nc(-n3nc(C)cc3C)n2)c1O,20µM*,-98%[10 µM],1.1µM*,·
